Reference: the supplement of paper PMC11628255, “Interference of metal ions on the bioluminescent signal of firefly, Renilla, and NanoLuc luciferases in high-throughput screening assays” (Frontiers in Chemistry, 2024)
± gives the standard deviation of the averaged measurements.

System: NanoLuc luciferase (NLuc)
Test: residual bioluminescent signal relative to negative control without GSH; higher = less interference (more residual luciferase signal)
Settings: screening conditions buffer
Experimental: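 Selected metal salts at 3-4 concentrations tested on purified FLuc, NLuc or RLuc in screening buffer with 0, 0.2 or 2 mM glutathione added; 10 min enzyme pre-incubation at RT, luminescence 10 min after substrate. Signal normalised to negative control without GSH (% N_VALUE); triplicate wells.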

[1] = metal salt concentration 1 mM, glutathione 0 mM
[2] = metal salt concentration 1 mM, glutathione 0.2 mM
[3] = metal salt concentration 1 mM, glutathione 2 mM

Row | Compound | residual bioluminescent signal (metal salt concentration 0.01 mM, glutathione 0 mM) [%] | residual bioluminescent signal (metal salt concentration 0.01 mM, glutathione 0.2 mM) [%] | residual bioluminescent signal (metal salt concentration 0.01 mM, glutathione 2 mM) [%] | residual bioluminescent signal (metal salt concentration 0.816 mM, glutathione 0 mM) [%] | residual bioluminescent signal (metal salt concentration 0.816 mM, glutathione 0.2 mM) [%] | residual bioluminescent signal (metal salt concentration 0.816 mM, glutathione 2 mM) [%] | residual bioluminescent signal [1] [%] | residual bioluminescent signal [2] [%] | residual bioluminescent signal [3] [%] | residual bioluminescent signal (metal salt concentration 2.5 mM, glutathione 0 mM) [%] | residual bioluminescent signal (metal salt concentration 2.5 mM, glutathione 0.2 mM) [%] | residual bioluminescent signal (metal salt concentration 2.5 mM, glutathione 2 mM) [%] | residual bioluminescent signal (metal salt concentration 0.05 mM, glutathione 0 mM) [%] | residual bioluminescent signal (metal salt concentration 0.05 mM, glutathione 0.2 mM) [%] | residual bioluminescent signal (metal salt concentration 0.05 mM, glutathione 2 mM) [%] | residual bioluminescent signal (metal salt concentration 0.88 mM, glutathione 0 mM) [%] | residual bioluminescent signal (metal salt concentration 0.88 mM, glutathione 0.2 mM) [%] | residual bioluminescent signal (metal salt concentration 0.88 mM, glutathione 2 mM) [%] | residual bioluminescent signal (metal salt concentration 5 mM, glutathione 0 mM) [%] | residual bioluminescent signal (metal salt concentration 5 mM, glutathione 0.2 mM) [%] | residual bioluminescent signal (metal salt concentration 5 mM, glutathione 2 mM) [%]
1 | [Cl][Fe]([Cl])[Cl] [iron(III) chloride] | 95.59 ± 0.8 | 101 ± 6.7 | 82.7 ± 2.5 | 60.2 ± 3.4 | 69.1 ± 0.65 | 28.9 ± 1.5 | 54.3 ± 4.4 | 55.5 ± 7.2 | 44.4 ± 35 | 4.41 ± 1.8 | 7.61 ± 0.73 | 1.69 ± 0.99 | – | – | – | – | – | – | – | – | –
2 | [Cl][Fe][Cl] [iron(II) chloride] | – | – | – | – | – | – | 38.2 ± 3.3 | 47.6 ± 1.5 | 30.5 ± 2.4 | – | – | – | 94.3 ± 1.3 | 100 ± 3.5 | 82.2 ± 1.7 | 47.8 ± 5.5 | 49.4 ± 1.8 | 34.8 ± 2.7 | 1.69 ± 0.79 | 2.48 ± 0.68 | 7.22 ± 0.76
